Inhibition and superoxide response (% of plate) data for 40 compounds are collected here from PubChem BioAssay.

Unmarked numbers belong to inactive results.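 The calls were made as follows, unless noted: active = superoxide response below 65% of plate, a cut near 3 SD across the whole screen; inactive = the rest.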

One experiment deals with Integrin beta-1 (Homo sapiens) + Integrin alpha-4 (Homo sapiens) (UniProt P13612+P05556). As to the kind of experiment: inhibition of HUTS-21 binding to VLA-4, pilot screen, VLA-4 allosteric modulator project, U937 cells, HUTS-21 mAb, flow cytometry, validation set (AID 2674;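 active = inhibition above 50%, about 3 SD of the validation set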;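 also: antibody binding induced by the VLA-4 ligand LDV present at three times its Kd; 0% = LDV ligand with antibody and no compound and 100% = antibody without LDV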). The note with it: HUTS-21 LIBS mAb binding, at 6.7 µM, active compounds read high, binding induced by LDV ligand. A general note: Flow cytometry measures light scatter and fluorescence of single cells or particles in a stream.
Integrin beta-1 (Homo sapiens) + Integrin alpha-4 (Homo sapiens), sequence (P05556 whole entry, looked up): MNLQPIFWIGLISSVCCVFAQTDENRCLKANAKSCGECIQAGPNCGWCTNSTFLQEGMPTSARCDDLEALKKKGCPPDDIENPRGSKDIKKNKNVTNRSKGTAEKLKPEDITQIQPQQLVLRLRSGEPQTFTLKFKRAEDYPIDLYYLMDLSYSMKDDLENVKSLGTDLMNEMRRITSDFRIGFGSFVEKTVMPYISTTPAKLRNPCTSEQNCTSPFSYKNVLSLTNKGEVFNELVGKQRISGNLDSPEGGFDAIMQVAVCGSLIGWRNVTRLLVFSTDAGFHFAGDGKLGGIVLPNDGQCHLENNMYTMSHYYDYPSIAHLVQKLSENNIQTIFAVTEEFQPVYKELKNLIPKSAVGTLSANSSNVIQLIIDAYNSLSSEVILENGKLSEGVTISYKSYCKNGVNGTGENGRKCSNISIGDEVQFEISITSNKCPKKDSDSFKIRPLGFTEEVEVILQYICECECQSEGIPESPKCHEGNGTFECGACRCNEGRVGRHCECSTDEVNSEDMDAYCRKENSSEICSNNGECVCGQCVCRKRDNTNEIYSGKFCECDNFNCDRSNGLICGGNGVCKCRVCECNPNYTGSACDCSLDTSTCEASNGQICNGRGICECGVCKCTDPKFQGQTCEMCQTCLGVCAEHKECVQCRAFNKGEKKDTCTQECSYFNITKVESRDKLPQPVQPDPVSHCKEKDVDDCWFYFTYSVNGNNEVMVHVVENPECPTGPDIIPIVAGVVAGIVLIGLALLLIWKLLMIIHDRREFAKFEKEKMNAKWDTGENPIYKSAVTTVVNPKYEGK
Integrin beta-1 (Homo sapiens) + Integrin alpha-4 (Homo sapiens), sequence (P13612 whole entry, looked up): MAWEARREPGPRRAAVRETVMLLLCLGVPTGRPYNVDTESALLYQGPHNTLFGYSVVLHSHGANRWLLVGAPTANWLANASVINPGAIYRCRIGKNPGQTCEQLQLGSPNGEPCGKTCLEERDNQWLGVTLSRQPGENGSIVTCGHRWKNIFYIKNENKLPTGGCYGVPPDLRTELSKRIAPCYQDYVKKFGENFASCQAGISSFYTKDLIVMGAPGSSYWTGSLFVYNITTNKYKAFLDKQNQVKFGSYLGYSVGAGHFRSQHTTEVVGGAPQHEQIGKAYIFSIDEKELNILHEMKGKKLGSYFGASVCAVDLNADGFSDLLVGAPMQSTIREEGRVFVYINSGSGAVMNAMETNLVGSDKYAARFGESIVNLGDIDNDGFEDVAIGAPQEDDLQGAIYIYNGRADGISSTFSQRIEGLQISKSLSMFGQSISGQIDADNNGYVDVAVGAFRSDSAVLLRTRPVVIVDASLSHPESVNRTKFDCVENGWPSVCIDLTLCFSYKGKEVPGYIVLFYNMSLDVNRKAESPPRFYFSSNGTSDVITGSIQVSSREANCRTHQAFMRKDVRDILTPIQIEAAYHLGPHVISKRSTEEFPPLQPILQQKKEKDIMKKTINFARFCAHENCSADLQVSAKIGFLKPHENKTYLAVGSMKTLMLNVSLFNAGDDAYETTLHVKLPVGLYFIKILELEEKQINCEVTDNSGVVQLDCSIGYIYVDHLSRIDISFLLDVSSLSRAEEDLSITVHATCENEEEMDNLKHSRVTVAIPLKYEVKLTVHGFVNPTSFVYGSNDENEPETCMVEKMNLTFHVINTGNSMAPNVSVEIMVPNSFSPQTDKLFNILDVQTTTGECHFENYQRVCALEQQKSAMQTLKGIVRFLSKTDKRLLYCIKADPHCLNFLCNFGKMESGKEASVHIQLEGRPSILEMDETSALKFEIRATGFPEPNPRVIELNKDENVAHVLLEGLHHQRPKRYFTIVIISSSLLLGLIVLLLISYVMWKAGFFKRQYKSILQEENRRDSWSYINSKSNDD
As for `CCN(CC)C(=O)N1CCN(C)CC1`, the inhibition was -3.77%.
For `CC1(C)[C@@H](O)CC[C@]2(C)[C@H]3C(=O)C=C4[C@@H]5C[C@@](C)(C(=O)O)CC[C@]5(C)CC[C@@]4(C)[C@]3(C)CC[C@@H]12`, the inhibition was 13%.
Regarding `O=C(Nc1ccc(Cl)cn1)Nc1ccccc1Cl`, the inhibition was -3.77%.
Regarding `COc1c(C=O)c(CCN(C)C(=O)c2ccc(F)cc2)cc2c1OCO2`, the inhibition is 3.14%.
Same read-out and setting: for `COc1ccc(C2C3=C(CC(C)(C)CC3=O)N(C)C3=C2C(=O)CC(C)(C)C3)cc1` the value was 4.84%; for `CC(C)(Sc1cc(C(C)(C)C)c(O)c(C(C)(C)C)c1)Sc1cc(C(C)(C)C)c(O)c(C(C)(C)C)c1`, -2.43%; for `CC(=O)NC(NC(=S)N1CCCCCC1)C(Cl)(Cl)Cl` (stereo not given), -20.2%.
Same read-out and setting: with `Cc1ccc2c(CC(=O)O)coc2c1` the figure was -0.45%.
On the same count and under the same terms, with `COc1cccc(N2C(=O)CC(c3c[nH]c4ccccc34)C2=O)c1` (stereo not given) the figure was -42.6%; with `CC1(CC(=O)Nc2ccccc2)NC(=S)N(c2ccccc2)N1` (stereo not given), -0.43%; with `O=c1nc2n(c3c1oc1ccccc13)Cc1ccccc1-2`, -3.77%.
`COC(=O)c1ccc(NC(=O)C23CCC(C)(C(=O)O2)C3(C)C)cc1` (stereo not given): the inhibition was -2.82%.
The same measure, in the same setting: with `c1cnc(N2CCN(Cc3ccc4c(c3)OCO4)CC2)nc1` the figure was 2.93%; with `CCOC(=O)C1=C(N)Oc2c(c(=O)[nH]c3ccccc23)C1c1ccccc1` (stereo not given), 0.94%.
Take `CCOc1ccc2[nH]c3c(=O)n(CCc4ccc(OC)cc4)cnc3c2c1`: the inhibition is 6.4%.
The same measure, in the same setting: with `CC(=O)OC(C)C[N+](C)(C)C` (stereo not given) the figure was -7.08%.
On to `CNc1c2c(nn1C)CCCC2`, for which the inhibition is 1.59%.
Turning to `O=C(CN1C(=O)/C(=C/c2cccc(Br)c2)SC1=S)Nc1cccnc1`, the inhibition is -19.9%.
On to `N/C(Cc1ccc(Cl)cc1Cl)=N\OC(=O)c1ccc(Br)o1`, for which the inhibition is -11.3%.
On to `O=C(c1ccco1)N1CCCN(Cc2nc(-c3ccc4c(c3)OCO4)no2)CC1`, for which the inhibition was -0.45%.
The same measure, in the same setting: for `Cc1ccc2c(c1)C(O)(C1COC(C)(C)CC1=O)C(=O)N2C` (stereo not given) the value was 12.3%.
As for `CC(C)(C)C(=O)N1CCCC1C(=O)O` (stereo not given), the inhibition is 4.84%.
Still for that read-out and setting: with `COc1ccc(C2NC(=O)c3ccccc3O2)c(OC)c1OC` (stereo not given) the figure was -7.72%; with `CC(C(=O)O)c1cccc(C(=O)c2ccccc2)c1` (stereo not given), 4.27%; with `C[N+]1(C2CCC3CCCC2C3O)CCCCC1` (stereo not given), -2.53%.
`CCc1cc(=O)oc2cc3occ(-c4ccc(OC)c(F)c4)c3cc12`: the inhibition is 16.2%.
Still for that read-out and setting: with `COC(=O)[C@H]1[C@H]2C[C@@H]3c4[nH]c5cc(OC)ccc5c4CCN3C[C@H]2C[C@@H](OC(=O)c2ccc(N)cc2)[C@@H]1OC` the figure was -393%; with `O=C(CN1CCN(Cc2ccccc2)CC1)N1CCCc2c1c(=O)oc1ccc(O)cc21`, -11%.
Same read-out and setting: with `CCOc1ccc2ccccc2c1C(=O)N[C@@H]1C(=O)N2[C@@H]1SC(C)(C)[C@@H]2C(=O)O` the figure was -3.57%.
On the same count and under the same terms, for `COc1ccccc1N1CCN(CC(O)COc2cccc3ccccc23)CC1` (stereo not given) the value was 8.25%; for `C[C@]12CC[C@@H]3c4ccc(O)cc4[C@@H](O)C[C@H]3[C@@H]1CC[C@@H]2O`, 5.61%; for `O[C@H]1COC2C1OC[C@@H]2O` (stereo not given in full), 1.44%.
With `O=C(NCCO)c1ccc(Cl)c(Cl)c1`, the inhibition was -11.8%.
As to `O=C(Nc1ccc(C(=O)NC2CCCCC2)cc1)c1cccnc1`, the inhibition is -0.43%.
Turning to `CC(=O)Oc1ccc(C(c2ccc(OC(C)=O)cc2)c2ccccn2)cc1`, the inhibition was -42%.
Same read-out and setting: with `CC(CCc1ccccc1)NC(=O)/C=C/c1ccccc1` (stereo not given) the figure was 1.61%; with `Cc1ccc2nc(NC3=NC(CC(=O)O)C(=O)N3)nc(C)c2c1` (stereo not given), 0.58%; with `O=C(NC(Nc1ccccn1)C(Cl)(Cl)Cl)c1ccccc1` (stereo not given), -13.2%.
On the same count and under the same terms, for `NC(N)=N/N=C/c1cccc(Cl)c1Cl` the value was 9.13%; for `COc1ccccc1C(=O)Oc1ccc2c(c1)O/C(=C\c1ccncc1)C2=O`, -58.2%.

Test system in the next experiment: not listed separately
As to the kind of experiment: superoxide lowering in aged yeast cells, pilot screen, validation compound set (AID 2706).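 Also: yeast exposed to compound for one week at 30 degrees C before staining; 100% = mean of all compound wells on the same plate.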 The note with it: S. cerevisiae aging, superoxide DHE fluorescence; at 10 µM; active compounds read low.
As to `CCN(CC)C(=O)N1CCN(C)CC1`, the superoxide response (% of plate) was 104%.
The same measure, in the same setting: for `CC1(C)[C@@H](O)CC[C@]2(C)[C@H]3C(=O)C=C4[C@@H]5C[C@@](C)(C(=O)O)CC[C@]5(C)CC[C@@]4(C)[C@]3(C)CC[C@@H]12` the value was 82.7%; for `O=C(Nc1ccc(Cl)cn1)Nc1ccccc1Cl`, 93.6%; for `COc1c(C=O)c(CCN(C)C(=O)c2ccc(F)cc2)cc2c1OCO2`, 115%.
`COc1ccc(C2C3=C(CC(C)(C)CC3=O)N(C)C3=C2C(=O)CC(C)(C)C3)cc1`: the superoxide response (% of plate) was 104%.
As for `CC(C)(Sc1cc(C(C)(C)C)c(O)c(C(C)(C)C)c1)Sc1cc(C(C)(C)C)c(O)c(C(C)(C)C)c1`, the superoxide response (% of plate) was 90.1%.
Turning to `CC(=O)NC(NC(=S)N1CCCCCC1)C(Cl)(Cl)Cl` (stereo not given), the superoxide response (% of plate) is 104%.
The same measure, in the same setting: with `Cc1ccc2c(CC(=O)O)coc2c1` the figure was 107%; with `COc1cccc(N2C(=O)CC(c3c[nH]c4ccccc34)C2=O)c1` (stereo not given), 95.3%; with `CC1(CC(=O)Nc2ccccc2)NC(=S)N(c2ccccc2)N1` (stereo not given), 109%.
On the same count and under the same terms, for `O=c1nc2n(c3c1oc1ccccc13)Cc1ccccc1-2` the value was 93.6%; for `COC(=O)c1ccc(NC(=O)C23CCC(C)(C(=O)O2)C3(C)C)cc1` (stereo not given), 99.7%.
With `c1cnc(N2CCN(Cc3ccc4c(c3)OCO4)CC2)nc1`, the superoxide response (% of plate) was 103%.
On the same count and under the same terms, with `CCOC(=O)C1=C(N)Oc2c(c(=O)[nH]c3ccccc23)C1c1ccccc1` (stereo not given) the figure was 103%.
As to `CCOc1ccc2[nH]c3c(=O)n(CCc4ccc(OC)cc4)cnc3c2c1`, the superoxide response (% of plate) is 99.7%.
On the same count and under the same terms, for `CC(=O)OC(C)C[N+](C)(C)C` (stereo not given) the value was 86.6%.
The same measure, in the same setting: with `CNc1c2c(nn1C)CCCC2` the figure was 115%; with `O=C(CN1C(=O)/C(=C/c2cccc(Br)c2)SC1=S)Nc1cccnc1`, 102%.
On to `N/C(Cc1ccc(Cl)cc1Cl)=N\OC(=O)c1ccc(Br)o1`, for which the superoxide response (% of plate) is 124%.
For the compound `O=C(c1ccco1)N1CCCN(Cc2nc(-c3ccc4c(c3)OCO4)no2)CC1`, the superoxide response (% of plate) is 102%.
The same measure, in the same setting: with `Cc1ccc2c(c1)C(O)(C1COC(C)(C)CC1=O)C(=O)N2C` (stereo not given) the figure was 103%; with `CC(C)(C)C(=O)N1CCCC1C(=O)O` (stereo not given), 95.6%; with `COc1ccc(C2NC(=O)c3ccccc3O2)c(OC)c1OC` (stereo not given), 89.7%.
In the case of `CC(C(=O)O)c1cccc(C(=O)c2ccccc2)c1` (stereo not given), the superoxide response (% of plate) was 97.3%.
On the same count and under the same terms, for `C[N+]1(C2CCC3CCCC2C3O)CCCCC1` (stereo not given) the value was 94.2%.
In the case of `CCc1cc(=O)oc2cc3occ(-c4ccc(OC)c(F)c4)c3cc12`, the superoxide response (% of plate) was 88%.
Same read-out and setting: with `COC(=O)[C@H]1[C@H]2C[C@@H]3c4[nH]c5cc(OC)ccc5c4CCN3C[C@H]2C[C@@H](OC(=O)c2ccc(N)cc2)[C@@H]1OC` the figure was 97%.
Turning to `O=C(CN1CCN(Cc2ccccc2)CC1)N1CCCc2c1c(=O)oc1ccc(O)cc21`, the superoxide response (% of plate) is 107%.
With `CCOc1ccc2ccccc2c1C(=O)N[C@@H]1C(=O)N2[C@@H]1SC(C)(C)[C@@H]2C(=O)O`, the superoxide response (% of plate) was 108%.
Same read-out and setting: with `COc1ccccc1N1CCN(CC(O)COc2cccc3ccccc23)CC1` (stereo not given) the figure was 97.5%; with `C[C@]12CC[C@@H]3c4ccc(O)cc4[C@@H](O)C[C@H]3[C@@H]1CC[C@@H]2O`, 106%.
Regarding `O[C@H]1COC2C1OC[C@@H]2O` (stereo not given in full), the superoxide response (% of plate) is 87.6%.
On to `O=C(NCCO)c1ccc(Cl)c(Cl)c1`, for which the superoxide response (% of plate) was 105%.
Same read-out and setting: with `O=C(Nc1ccc(C(=O)NC2CCCCC2)cc1)c1cccnc1` the figure was 113%; with `CC(=O)Oc1ccc(C(c2ccc(OC(C)=O)cc2)c2ccccn2)cc1`, 105%.
Same read-out and setting: for `CC(CCc1ccccc1)NC(=O)/C=C/c1ccccc1` (stereo not given) the value was 91.7%; for `Cc1ccc2nc(NC3=NC(CC(=O)O)C(=O)N3)nc(C)c2c1` (stereo not given), 96.2%.
As to `O=C(NC(Nc1ccccn1)C(Cl)(Cl)Cl)c1ccccc1` (stereo not given), the superoxide response (% of plate) was 91.6%.
The same measure, in the same setting: for `NC(N)=N/N=C/c1cccc(Cl)c1Cl` the value was 97.9%.
In the case of `COc1ccccc1C(=O)Oc1ccc2c(c1)O/C(=C\c1ccncc1)C2=O`, the superoxide response (% of plate) is 119%.

The term inhibition denotes the change of the read-out against control, counted positive when it falls.
